{
  "source": "PubChem BioAssay AID2284339",
  "about": "(EPA ToxCast)",
  "note": "Activity calls are given as the source filed them. How the source made its calls: active means hit-call score of the fitted dose curve at least 0.9, where 1 is the maximum; inactive means score below 0.9.",
  "data": [
    {"tested_on": "NCBI gene 100038242", "assay": "CCTE_GLTED_xDIO3: CCTE's Xenopus Iodothyronine Deiodinase Type 3 (xDIO3) Inhibition Assay, Great Lakes Toxicology and Ecology Division (GLTED) Lab", "method": "CCTE_GLTED_xDIO3 is a cell-free, single-readout assay designed to test the inhibitory activity of chemicals toward Xenopus (frog) iodothyronine Deiodinase Type 3 (DIO3) enzyme. Enzyme is incubated in presence of test chemical for 3 hours during which uninhibited enzyme liberates free iodide from substrate. Free iodide is measured in a second step using the Sandell-Kolthoff method.CCTE_GLTED_xDIO3 is the assay component measured from the CCTE_GLTED_xDIO assay. It is designed to make measurements of enzyme activity, a form of enzyme reporter, as detected with absorbance signals by spectrophotometry.Data from the assay component CCTE_GLTED_xDIO3 was analyzed at the assay endpoint CCTE_GLTED_xDIO3 in the positive analysis fitting direction relative to DMSO as the negative control and baseline of activity. Using a type of enzyme reporter, loss-of-signal activity can be used to understand deiodinase Type 3 activity. To generalize the intended target to other relatable targets, this assay endpoint is annotated to the 'deiodinase' intended target family, where the subfamily is 'deiodinase Type 3'.\n[…]", "values": [
      {"smiles": "OC(O)(C(F)C(O)(O)C(F)(F)F)C(F)(F)F", "AC50": "19.8 µM (active)"},
      {"smiles": "COc1cc(O)c(CC=C(C)C)c(O)c1C(=O)/C=C/c1ccc(O)cc1", "AC50": "0.16 µM (active)"},
      {"smiles": "C=CC(=O)OCC(F)(F)C(F)(F)C(F)(F)C(F)(F)C(F)(F)C(F)(F)C(F)(F)C(F)F", "AC50": "20.7 µM (active)"},
      {"smiles": "O=C(O)C(F)(F)OC(F)(F)C(F)(F)OC(F)(F)C(F)(F)OC(F)(F)C(F)(F)C(F)(F)C(F)(F)F", "AC50": "72.2 µM (active)"},
      {"smiles": "C=C(C)C(=O)OCC(F)(F)C(F)(F)C(F)(F)C(F)F", "AC50": "17.7 µM (active)"},
      {"smiles": "C=CC(=O)OCC(F)(F)C(F)(F)C(F)(F)C(F)(F)COC(=O)C=C", "AC50": "15.9 µM (active)"},
      {"smiles": "C=CC(=O)OCC(F)(F)C(F)(F)C(F)(F)COC(=O)C=C", "AC50": "33.5 µM (active)"},
      {"smiles": "C=CC(=O)OCCC(F)(F)C(F)(F)C(F)(F)C(F)(F)F", "AC50": "24.4 µM (active)"},
      {"smiles": "C=C(C)C(=O)OCC(F)(F)C(F)(F)C(F)(F)F", "outcome": "inactive"},
      {"smiles": "O=C(Cl)C(F)(F)C(F)(F)C(F)(F)C(F)(F)C(F)(F)C(F)(F)C(F)(F)C(F)(F)F", "outcome": "inactive"},
      {"smiles": "O=C(O)C(F)(F)C(F)(F)C(F)(F)C(F)(F)C(F)(F)C(F)(F)C(F)(F)C(F)(F)C(F)(F)C(F)F", "AC50": "161 µM (active)"},
      {"smiles": "O=C(O)C(F)(F)C(F)(F)C(F)(F)C(F)(F)C(F)(F)C(F)(F)C(F)(F)C(F)(F)C(F)(F)C(F)(F)C(F)(F)C(F)(F)F", "outcome": "inactive"},
      {"smiles": "O=P(O)(O)CCC(F)(F)C(F)(F)C(F)(F)C(F)(F)C(F)(F)C(F)(F)C(F)(F)C(F)(F)F", "outcome": "inactive"},
      {"smiles": "O=C(O)C(F)(F)C(F)(F)C(F)(F)C(F)(F)C(F)(F)C(F)(F)C(F)(F)C(F)(F)Cl", "outcome": "inactive"}
    ]}
  ]
}
